CatB mix inh: human cathepsin B inhibition by mixtures. P07858. Purified cathepsin B, AMC dipeptide fluorescence, compound mixtures. inhibition, %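 (ten-compound pools at 5 µM per compound and 50 µM total)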. hit rate 0.06% among 62,000; in the data active = inhibition above about 22%, passing the limit was not always enough; inconclusive = no clear call, values can overlap the other calls;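 note: 0% = enzyme without compound and 100% = no enzyme blank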
CatB block: human cathepsin B inhibition; purified cathepsin B, fluorogenic substrate, fluorescence; inhibition, %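 (tested at 10 µM)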; AID 453; hit rate 0.1% among 63,000; P07858; in the data active = inhibition above about 21%;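 note: 0% = enzyme with no compound and 100% = no enzyme blank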
CatS block: human cathepsin S inhibition; P25774; recombinant cathepsin S, AMC dipeptide fluorescence, pooled mixtures; inhibition, %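 (tested at 5 µM per compound within 10-compound mixtures)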; hit rate 0.06% among 62,000; in the data active = inhibition above about 32%, passing the limit was not always enough; inconclusive = no clear call, values can overlap the other calls;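 note: 0% = enzyme without compound and 100% = blank without enzyme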
Target sequence (P25774 115-331 limits assumed): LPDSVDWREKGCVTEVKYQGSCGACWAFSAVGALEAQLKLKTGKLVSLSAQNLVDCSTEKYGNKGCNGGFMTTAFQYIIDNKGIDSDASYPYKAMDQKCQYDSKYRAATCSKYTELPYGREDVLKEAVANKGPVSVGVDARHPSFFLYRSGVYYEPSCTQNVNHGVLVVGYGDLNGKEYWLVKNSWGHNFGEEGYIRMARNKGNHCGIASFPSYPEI
CatL inh: inhibitors of human cathepsin L | purified cathepsin L, fluorogenic substrate, fluorescence | hit rate 0.17% among 58,000 | P07711 | inhibition, %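 (tested at 10 µM)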; in the data active = inhibition above about 45%;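 note: 0% = enzyme with no compound and 100% = no enzyme blank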
DUSP1 inh: blocks human MKP-1 phosphatase activity; recombinant MKP-1, OMFP hydrolysis fluorescence; inhibition, %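 (compounds tested at a single concentration somewhere between 10 and 100 µM)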; hit rate 0.15% among 65,000; AID 374;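 active = inhibition above about 50%, limit read from the data; inconclusive = inhibition over screen mean plus 3 SD, below that limit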;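 note: 0% = DMSO max control wells and 100% = wells with enzyme stopped by NaOH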
Cdc25B inh: inhibitors of human Cdc25B phosphatase; recombinant Cdc25B, OMFP fluorescence Ex485/Em525; inhibition, %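 (compounds tested at 10 µM final in the well)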; hit rate 0.1% among 65,000; in the data active = inhibition above about 50%
Redox H2O2 0p5DTT: counter-screen for Cdc25B probes: redox cycling H2O2 in 0.5 mM DTT | shares compounds with Cdc25B inh | cell-free redox cycling H2O2 generation | EC50, µM | hit rate 50% among 30; in the data active = EC50 below about 30 µM
Redox 1 DTT: counter-screen for Cdc25B probes: redox cycling H2O2 in 1 mM DTT; AID 683; EC50, µM; cell-free redox cycling H2O2 generation; 30 tested, under 10 active; shares compounds with Cdc25B inh; in the data active = EC50 below about 50 µM
Redox H2O2: generates H2O2 by redox cycling in DTT; 60 tested, under 10 active; Redox cycling H2O2 generation, phenol red/HRP; AID 672; shares compounds with DUSP1 inh; EC50, µM; call rule not given here
* hit, by the source's call; ? = inconclusive; . = not tested or not shown. Most compounds without a hit are left out; they make up all but 0.5% or so of the library.

SMILES	CatB mix inh	CatB block	CatS block	CatL inh	DUSP1 inh	Cdc25B inh	others
CC(C)(C)c1nc(N2CCN(C(=O)c3ccco3)CC2)c2nnn(Cc3ccccc3Cl)c2n1	0	1	?	-2	10	-16
CCOC(=O)/C(CCCN(CC)CC)=N\O	5	1	-6	1	2	1
COc1ccc(C(CC(=O)N2CCC3(CC2)OCCO3)NS(=O)(=O)c2ccc(F)cc2)cc1 (stereo not drawn)	-4	1	-4	14	3	52*
COCCOC(=O)C1=C(N)Oc2c(c(=O)oc3ccccc23)[C@@]12C(=O)Nc1ccccc12	.	8	.	19	-22	-15
C=C(C)CSc1nnc([C@@H](N)Cc2c[nH]c3ccccc23)o1	-4	3	1	.	-4	3
COc1ccc(CNCC(=O)N2CCC3(CC2)OCCO3)cc1	1	6	-10	6	-3	-1
Cc1nc2cc(-c3cccc(F)c3)nn2c(C)c1CCC(=O)N1CCC2(CC1)OCCO2	-4	2	-13	-5	60*	-6	Redox H2O2=>50
COc1cc2c(cc1OC)-c1c(OC)c(OC)cc3c1C(C2)N(C)CC3 (stereo not drawn)	20	27*	?	14	16	3
CCn1nc(-c2cccs2)nc2c(=O)n(C)c(=O)nc1-2	86*	82*	87*	81*	104*	101*	Redox H2O2 0p5DTT=0.65*;Redox 1 DTT=1*;Redox H2O2=14*
CCc1ccccc1NC(=O)CSc1nnc([C@@H](N)Cc2c[nH]c3ccccc23)o1	6	0	17	120*	11	4
Cn1cccc1CNCCc1ccccc1F	1	-2	3	54*	-8	4
Cc1ccc(NC(=O)CSc2nnc([C@@H](N)Cc3c[nH]c4ccccc34)o2)c(C)c1	-3	6	2	93*	-3	3
COCCCn1c(N)c(C(=O)NCCC(C)C)c2nc3ccccc3nc21	-7	-4	-8	-36	55*	5	Redox H2O2=>50
CN1C2CCC1CC(OC(=O)CCN1CCCC1)C2 (stereo not drawn)	7	1	15	11	-2	77*
CCCCOCCCn1c(N)c(C(=O)OCCOC)c2nc3ccccc3nc21	.	-15	.	-472	-14	30
Cc1nn(C)c(C)c1P(=S)(c1c(C)nn(C)c1C)N(C)C	2	5	9	4	-5	3
O=C(NCC(c1cccnc1)N1CCN(c2ccc(F)cc2)CC1)Oc1ccccc1 (stereo not drawn)	.	.	.	.	29	1
O=C1C=Cc2ccccc2C1=O	.	.	.	.	94*	99*	Redox H2O2 0p5DTT=26*;Redox 1 DTT=>50;Redox H2O2=>50
CN(C)P1(N(C)C)=Nc2c(c(N)nn2C)C(c2ccccc2)=N1	-2	1	3	.	0	-10
CC(C)OC(=O)C1C(=O)NC2(C)CC1c1ccccc1O2 (stereo not drawn)	3	7	5	7	30	-8

Screening data deposited in PubChem by several laboratories.
